Compound activity: PubChem BioAssay, National Center for Advancing Translational Sciences (NCATS)
ALOX12 inh: Primary qHTS assay for inhibitors of human arachidonate 12S-lipoxygenase (ALOX12): Round 2; purified 12hLO, xylenol orange hydroperoxide absorbance; Potency, µM (doses to about 108 µM), without a hit: top-dose activity change, negative = inhibition, hits mostly inhibitors; hit rate 1.1% among 580,000; Polyunsaturated fatty acid lipoxygenase ALOX12 (Homo sapiens), P18054; AID 1671190, 2021; further: on the % scale 0 is the no-effect control and ±100 the full control effect
Target sequence (P18054 whole entry, looked up): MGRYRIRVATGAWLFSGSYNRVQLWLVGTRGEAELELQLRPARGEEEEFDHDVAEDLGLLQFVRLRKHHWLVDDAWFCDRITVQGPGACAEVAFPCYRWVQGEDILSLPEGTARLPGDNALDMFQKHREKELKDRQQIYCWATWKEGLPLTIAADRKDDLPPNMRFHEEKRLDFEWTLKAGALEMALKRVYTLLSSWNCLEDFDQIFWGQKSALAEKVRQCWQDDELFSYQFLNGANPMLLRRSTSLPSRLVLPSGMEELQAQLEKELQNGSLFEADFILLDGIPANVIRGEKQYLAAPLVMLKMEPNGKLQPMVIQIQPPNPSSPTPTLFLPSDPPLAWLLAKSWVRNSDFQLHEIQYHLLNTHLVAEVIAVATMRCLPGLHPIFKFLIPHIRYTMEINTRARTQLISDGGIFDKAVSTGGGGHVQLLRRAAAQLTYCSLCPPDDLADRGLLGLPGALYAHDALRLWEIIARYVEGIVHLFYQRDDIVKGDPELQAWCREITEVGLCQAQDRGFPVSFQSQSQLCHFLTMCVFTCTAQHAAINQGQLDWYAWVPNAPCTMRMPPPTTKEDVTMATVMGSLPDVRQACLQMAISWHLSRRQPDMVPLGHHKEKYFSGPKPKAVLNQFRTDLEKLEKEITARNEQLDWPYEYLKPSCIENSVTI
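Purified human 12hLO (150 nM final) in 25 mM Hepes, 0.01% Triton X-100, pH 7.0 was preincubated 15 min at room temperature with compound. Then 40 uM arachidonic acid was added, 30 min. Hydroperoxide was read by Fe-XO absorbance ratio 573/405 nm.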
VDR inh: Inhibitors of the vitamin D receptor (VDR): qHTS; Vitamin D3 receptor (Homo sapiens), P11473; hit rate 0.93% among 400,000; Potency, µM, inactives show max response, negative = inhibition, most hits filed as inhibitors; AID 504847, 2011; VDR-SRC2-3 peptide fluorescence polarization, 2 h; further: on the % scale 0 is the no-effect control and ±100 the full control effect
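Compounds are added to VDR with labelled SRC2-3 coactivator peptide and held 2 h at room temperature. Inhibition of the VDR–peptide interaction is then read as a change in fluorescence polarization.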
Sfp PPTase inh: qHTS Assay for Inhibitors of Bacillus subtilis Sfp phosphopantetheinyl transferase (PPTase); 4'-phosphopantetheinyl transferase ffp (Bacillus subtilis), Q9F4F7; hit rate 3.5% among 310,000; Potency, µM, for inactives: largest response in the series, negative = inhibition, actives largely listed as inhibitors; Biochemical Sfp PPTase activity, qHTS;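 further: the enzyme is Sfp with the accession as filed and its product quenches rhodamine fluorescence; 0% = enzyme reaction without inhibitor and -100% = no enzyme wells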
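With Hepes-Na pH 7.6 buffer containing 10 mM MgCl2, Sfp (15 nM) modified BHQ-2-YbbR (12.5 uM) using rhodamine-CoA (5 uM). Two reads 30 minutes apart at 525/598 nm yielded each well's rate.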
GRP78 ERSR act: qHTS for Inducers of the Endoplasmic Reticulum Stress Response (ERSR) in Human Glioma: qHTS; U87-MG GRP78 promoter luciferase reporter, 16 h; Potency, µM, without a hit: top-dose activation, most hits filed as activators; hit rate 0.02% among 420,000; AID 602332, 2012; further: series mostly up to about 76 µM; % of control where 0% means no effect; nearly all actives have a fitted effect of over 35% in size
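ERSR induction read as luciferase luminescence (Bright-Glo, 10 min at room temperature) in stably transfected human U87-MG glioma cells exposed to compounds for 16 h, using GRP78 as sensor.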
G9a block: qHTS Assay for Inhibitors of Histone Lysine Methyltransferase G9a | Histone-lysine N-methyltransferase EHMT2 (Homo sapiens), Q96KQ7 | G9a H3K9 monomethylation, AlphaScreen, 2 h | Potency, µM (top dose mostly 102 µM), inactives show at the top dose activity, negative = inhibition, hits mostly inhibitors | hit rate 8.8% among 350,000 | AID 504332, 2011; further: on the % scale 0 is the no-effect control and ±100 the full control effect; nearly all actives have a fitted effect of over 75% in size
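Quantitative HTS format: methyltransferase activity on a biotin-tagged H3K9 peptide is measured by AlphaScreen, using a rabbit anti-monomethyl-H3K9 antibody with streptavidin donor and anti-IgG acceptor beads. Final levels are 20 nM enzyme, 500 nM peptide, 20 uM SAM; 2 h RT.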
* hit, by the source's call; ? = inconclusive; . = no result given; ! = repeats disagree; [ ] = another dose, or the depositor's remark. The full list was thinned out, with hits kept by preference. The call rests on the fitted dose curve; in most records, active means well fitted curve in the direction sought with a large enough effect; inconclusive means small, poorly fitted or top-dose-only effect, or another doubt; inactive means no such curve, though single readings can be large; an effect the other way counts as inactive or inconclusive. Potency means the concentration at half of the fitted maximal effect.

SMILES	ALOX12 inh	VDR inh	Sfp PPTase inh	GRP78 ERSR act	G9a block
Cc1c2c(=O)n(-c3ccc(Cl)cc3)[nH]c2cc(=O)n1Cc1ccc(F)cc1	-13%	.	.	.	.
CCNC(=O)NC(=O)CNc1ccccc1N(C)Cc1ccccc1	7.1µM*	.	.	.	.
Nc1[nH][nH]c(=O)c1N=Nc1cccc(Cl)c1	?	5%	5%	-3%	?
O=C(NCc1ccco1)c1cc2nc(-c3cccs3)cc(C(F)(F)F)n2n1	?	-12%	-20%	-2%	?
O=C1CC(c2ccc(O)c(O)c2)Oc2cc(O)cc(O)c21 (stereo not drawn)	6.3µM*	2%	-22%	?	-44%[2.33 µM]
CC(NC(=O)c1ccc2c(c1)NC(=O)CCS2)c1ccncc1 (stereo not drawn)	8.9µM*	.	.	.	.
COc1ccc(C/C(C)=N/Nc2nc(C)cc(=O)[nH]2)cc1	0%	-14%	50µM*	-3%	40µM*
N#Cc1ccc(C(=O)N2CCN(c3oc(C4CC4)nc3C#N)CC2)cc1	4%	.	.	.	.
O=C1C2=C(S[C@@H]3O[C@H](CO)[C@@H](O)[C@H](O)[C@H]3O2)C(=O)c2ccccc21	4%	35µM*	?	.	.
CCOc1ccc(NC2c3ccccc3C(=O)N2Cc2ccc3c(c2)OCO3)cc1 (stereo not drawn)	-12%	0%	1%	-3%	35µM*
O=C(CC1N=C2c3ccccc3N=C(SCC(=O)Nc3ccccc3F)N2C1=O)NCc1ccc2c(c1)OCO2 (stereo not drawn)	?	-5%	.	-3%	13µM*
Cc1ccc(-n2nnnc2SCC(=O)N2Cc3ccccc3CC2C(=O)O)cc1 (stereo not drawn)	0%	-19%	10%	0%	45µM*
CCNC(=S)N(Cc1cc2cc(C)ccc2[nH]c1=O)C1CCCC1	-23%	-7%	56µM*	6%	?
O=C(Nc1cccc(C(F)(F)F)c1)c1nc2c(o1)CCN(Cc1cccc(F)c1)CC2	-5%[176 µM]	.	.	.	.
O=C1CCCC/C1=C/Nc1ccc2c(c1)OCO2	?	-15%	?	-3%	35µM*
CC(=O)N[C@@H](CSC/C=C(\C)CC/C=C(\C)CC/C=C(\C)CCC=C(C)C)C(=O)O	1%[12.5 µM]	35µM*!	15%	-3%	-1%[59 µM]
COc1ccc(N2CCN(C(=O)C3Cc4ccccc4CN3C(=O)c3ccccc3)CC2)cc1 (stereo not drawn)	1%	-9%	14%	2%	50µM*
CCCCn1c(=O)[nH]c(=O)c2c1nc(COC(=O)/C=C/c1ccc(OC)c(OC)c1)n2C	-1%	.	.	.	.
Cc1ccc(S(=O)(=O)c2nc(-c3ccc(Cl)cc3)oc2N2CCCCCC2)cc1	-12%	-8%	.	-2%	14µM*
CCC(c1nnnn1CCc1ccccc1)N1CCN(c2ccc(OC)cc2)CC1 (stereo not drawn)	4%	-8%	2%	-5%	11µM*
O=C/C(=C\Nc1ccc(Cl)cn1)c1nc2cc(Cl)ccc2o1	29%	-1%	5%	-2%	-10%[59 µM]
NC(=O)C1CCN(C2=C(NS(=O)(=O)c3ccc(Cl)cc3)C(=O)c3ccccc3C2=O)CC1	-30%	-9%	-15%	-6%	25µM*
Nc1c(C(=O)Nc2cccc(C(=O)O)c2)sc2nc3c(cc12)CCCC3	?	-16%	20%	-18%	45µM*
CC(=O)Nc1cccc(NC(=O)CSc2ccc(-c3cccnc3)nn2)c1	-6%	-11%	-6%	-2%	34%
CCCOc1ccc(C(=O)N2CCC(c3nc4ccccc4o3)CC2)cc1	12%	.	.	.	.
SMILES	ALOX12 inh	VDR inh	Sfp PPTase inh	GRP78 ERSR act	G9a block
O=C(CSc1nnc(-c2ccc(C(F)(F)F)cn2)o1)Nc1ccccc1Cl	6%	-12%	71µM*	1%	25%
COc1ccc2nc(-c3ccccn3)[nH]c2c1	-10%	?	-23%	-7%	35µM*
Cc1c(C(=O)Oc2cc(N)n(S(C)(=O)=O)n2)cccc1[N+](=O)[O-]	-2%	79µM*	-27%	3%	16µM*
O=C(NC(=S)Nc1ccc(S(=O)(=O)Nc2nccs2)cc1)c1ccc(F)cc1	?	-9%	-17%	0%	10µM*
O=C1C2CC=CCC2C(=O)N1c1ccc(NCCc2ccccc2)c([N+](=O)[O-])c1 (stereo not drawn)	-14%	-3%	-2%	-2%	?
C=CCOc1cccc(CNc2ccc3[nH]c(=O)[nH]c3c2)c1	-3%	6%	-14%	-5%	20µM*
c1ccc2c(COn3nnc4ccccc43)cccc2c1	-6%	6%	?	8%	70%
O=C(COc1cccc(Cl)c1)NC1CCCN(c2ncccn2)C1 (stereo not drawn)	6%	.	.	.	.
CC(C)[C@H](NS(=O)(=O)c1ccc2c(c1)OCCO2)C(=O)OCC(=O)Nc1cc(Cl)ccc1Cl	8%	79µM*	9%	-3%	-12%[59 µM]
CCN(CC)CCN1C(=O)C(=O)/C(=C(/O)c2c(C)[nH]c(C(=O)OC)c2C)C1c1ccccc1 (stereo not drawn)	0%	18%	17%	1%	8%[12.7 µM]
O=C(/C=C/c1ccc(O)c(O)c1)c1ccc(O)cc1O	8.9µM*	?	-23%	?	.
Cc1oc(-c2nc(C#N)c(N3CCCCCC3)o2)cc1S(=O)(=O)N1CCOCC1	2%	.	.	.	.
CCc1ccc(Nc2n[n+](C)c(-c3ccc(C(=O)O)cc3)s2)cc1	.	.	11%	.	2%[12.7 µM]
S=C(NCCCc1ccccc1)Nc1ccccc1Cl	?	-15%	2%	-5%	17%[59 µM]
Cc1occc1C(=O)NNC(=S)Nc1cccc([N+](=O)[O-])c1	339%	10%	19%	3%	11µM*
O=C(NC(=S)NNC(=O)[C@H]1C[C@@H]1c1ccccc1)c1ccc(-c2ccccc2)cc1	76%	.	.	.	.
CN1CCN(C(=O)c2cc3cc(Cl)cc(Cl)c3oc2=O)CC1	-28%	.	.	.	.
CC1CCc2cc(F)ccc2N1C(=S)NC1CC1 (stereo not drawn)	-23%	.	.	.	.
COc1ccc(NC2c3ccccc3C(=O)N2Cc2ccccc2Cl)cc1OC (stereo not drawn)	?	-25%	-7%	-1%	50µM*
C=CCN1CN(S(=O)(=O)c2cccc(Cl)c2)c2nc3ccccc3nc21	?	7%	0%	1%	79µM*
O=C(c1ccco1)N(c1ccccn1)c1ccccn1	0%	-7%	-6%	-1%	5%[2.33 µM]
Cc1cccc(NNC(=O)C(=O)NNc2cccc(C)c2)c1	1.4µM*	-19%	-13%	-2%	?
COc1cc(/C=C(/C#N)c2ccccn2)cc(Cl)c1OC(F)F	-47%	.	.	.	.
O=C(c1ccc2ncsc2c1)N(Cc1ccccc1)C1CC1	3%	.	.	.	.
Oc1ccccc1-c1nc(NCc2ccco2)c2ccccc2n1	?	3%	?	6%	5%[12.7 µM]
